Results reported in PubChem BioAssay (NCATS).
Several values for one entry are separate records, joined by “and”; a condition that tells them apart may be missing. Identical values can stand only once. Records with an inconclusive call do not appear. Activity calls are given as the source filed them. Calls come from the whole dose curve; as a rule, active = well fitted curve in the direction sought with a large enough effect; inconclusive = small, poorly fitted or top-dose-only effect, or another doubt; inactive = no such curve, though single readings can be large; an effect the other way counts as inactive or inconclusive.

Assays:
[1] = qHTS of pediatric cancer cell lines to identify multiple opportunities for drug repurposing: Primary screen for LAN-5 cells (AID 1347100); note: potency is the fitted concentration of half-maximal effect
Procedure, shortened: (§1)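 Viability after 48 h compound treatment at 37C, 500-1,000 cells/well, read as ATP luminescence with CellTiter-Glo. Primary screens used 11-point (MIPE, 0.78 nM-46 µM) or 8-point (NPC, 0.59 nM-46 µM) final concentrations; follow-up screens used 11-point dilutions.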

[2] = qHTS of pediatric cancer cell lines to identify multiple opportunities for drug repurposing: Primary screen for Rh18 cells (AID 1347102); note: nearly all actives have a fitted effect of over 65% in size; note: potency is the fitted concentration of half-maximal effect
Procedure, shortened: as §1

[3] = qHTS of pediatric cancer cell lines to identify multiple opportunities for drug repurposing: Primary screen for OHS-50 cells (AID 1347103); note: nearly all actives have a fitted effect of over 40% in size; note: potency is the fitted concentration of half-maximal effect
Procedure, shortened: (§2)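 Cells (500-1,000/well) rested 5 h, then received compounds for 48 h; metabolically active cells were measured by CellTiter-Glo luminescence. Final concentrations spanned up to 46 µM (MIPE, 11-point) or 0.59 nM-46 µM (NPC, 8-point) in primary screens, 11-point in follow-ups.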

[4] = qHTS of pediatric cancer cell lines to identify multiple opportunities for drug repurposing: Primary screen for RD cells (AID 1347104); note: nearly all actives have a fitted effect of over 55% in size; note: potency is the fitted concentration of half-maximal effect
Procedure, shortened: (§3)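 Plated cells (500-1,000 per well, growth media) were allowed to settle for 5 hours, treated with compound dilutions for 48 hours, then lysed with CellTiter-Glo for 15 min at room temperature before luminescence reading.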

[5] = qHTS of pediatric cancer cell lines to identify multiple opportunities for drug repurposing: Primary screen for MG 63 (6-TG R) cells (AID 1347105); note: nearly all actives have a fitted effect of over 50% in size; note: potency is the fitted concentration of half-maximal effect
Procedure, shortened: as §3

[6] = qHTS of pediatric cancer cell lines to identify multiple opportunities for drug repurposing: Primary screen for control Hh wild type fibroblast cells (AID 1347106);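 note: series mostly up to about 46 µM; a drop in luminescence marks cytotoxicity and a rise apparent proliferation; nearly all actives have a fitted effect of over 55% in size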
Procedure, shortened: as §1

[7] = qHTS of pediatric cancer cell lines to identify multiple opportunities for drug repurposing: Primary screen for Rh30 cells (AID 1347107); note: series mostly up to about 46 µM; nearly all actives have a fitted effect of over 75% in size
Procedure, shortened: as §1

[8] = qHTS of pediatric cancer cell lines to identify multiple opportunities for drug repurposing: Primary screen for Rh41 cells (AID 1347108); note: nearly all actives have a fitted effect of over 70% in size; note: potency is the fitted concentration of half-maximal effect
Procedure, shortened: as §3

[9] = qHTS of pediatric cancer cell lines to identify multiple opportunities for drug repurposing: Primary screen for BT-12 cells (AID 1347101); note: potency is the fitted concentration of half-maximal effect; nearly all actives have a fitted effect of over 25% in size
Procedure, shortened: as §2

[10] = qHTS of pediatric cancer cell lines to identify multiple opportunities for drug repurposing: Confirmatory screen for NB1643 cells (AID 1347109); note: nearly all actives have a fitted effect of over 45% in size; note: potency is the fitted concentration of half-maximal effect
Procedure, shortened: as §1

[11] = qHTS of pediatric cancer cell lines to identify multiple opportunities for drug repurposing: Confirmatory screen for A673 cells (AID 1347110);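 note: potency is the fitted concentration of half-maximal effect; cells exposed to compound for 48 h before the viability read; nearly all actives have a fitted effect of over 65% in size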
Procedure, shortened: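 Forty-eight-hour viability assay. Follow-up compounds ran at 11-point dilutions; positive control bortezomib at 2.3 uM final, neutral control DMSO.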

[12] = qHTS of pediatric cancer cell lines to identify multiple opportunities for drug repurposing: Confirmatory screen for LAN-5 cells (AID 1347113); note: nearly all actives have a fitted effect of over 65% in size; note: potency is the fitted concentration of half-maximal effect
Procedure, shortened: as §1

[13] = qHTS of pediatric cancer cell lines to identify multiple opportunities for drug repurposing: Confirmatory screen for NB-EBc1 cells (AID 1347115);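 note: cells exposed to compound for 48 h before the viability read; nearly all actives have a fitted effect of over 45% in size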; note: potency is the fitted concentration of half-maximal effect
Procedure, shortened: as §1

[14] = qHTS of pediatric cancer cell lines to identify multiple opportunities for drug repurposing: Confirmatory screen for BT-37 cells (AID 1347117); note: nearly all actives have a fitted effect of over 55% in size; note: potency is the fitted concentration of half-maximal effect
Procedure, shortened: as §1

[15] = qHTS of pediatric cancer cell lines to identify multiple opportunities for drug repurposing: Confirmatory screen for TC32 cells (AID 1347118);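 note: potency is the fitted concentration of half-maximal effect; cells exposed to compound for 48 h before the read; nearly all actives have a fitted effect of over 65% in size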
Procedure, shortened: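 qHTS, TC32, 48 h drug treatment, CellTiter-Glo luminescence as a proxy for metabolically active cells; primary top concentration 46 µM (MIPE 11-pt, NPC 8-pt); confirmatory 11-pt.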

[16] = qHTS of pediatric cancer cell lines to identify multiple opportunities for drug repurposing: Confirmatory screen for MG 63 (6-TG R) cells (AID 1347119); note: nearly all actives have a fitted effect of over 55% in size; note: potency is the fitted concentration of half-maximal effect
Procedure, shortened: as §1

[17] = qHTS of pediatric cancer cell lines to identify multiple opportunities for drug repurposing: Confirmatory screen for BT-12 cells (AID 1347112); note: nearly all actives have a fitted effect of over 55% in size
Procedure, shortened: as §1

[18] = qHTS of pediatric cancer cell lines to identify multiple opportunities for drug repurposing: Confirmatory screen for DAOY cells (AID 1347114); note: nearly all actives have a fitted effect of over 65% in size; note: potency is the fitted concentration of half-maximal effect
Procedure, shortened: (§4)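 Viability measured as metabolically active cells via CellTiter-Glo luminescence following 48 hours of compound exposure, 11-point dilutions in confirmatory testing. 500-1,000 cells/well plated 5 hours before dosing; controls were DMSO and 2.3 µM bortezomib.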

[19] = qHTS of pediatric cancer cell lines to identify multiple opportunities for drug repurposing: Confirmatory screen for SJ-GBM2 cells (AID 1347116); note: nearly all actives have a fitted effect of over 60% in size; note: potency is the fitted concentration of half-maximal effect
Procedure, shortened: as §4

[20] = qHTS of pediatric cancer cell lines to identify multiple opportunities for drug repurposing: Confirmatory screen for control Hh wild type fibroblast cells (AID 1347121); note: nearly all actives have a fitted effect of over 70% in size
Procedure, shortened: as §1

Measured: Potency

CCOc1cc(N)c(Cl)cc1C(=O)NCC1CN(Cc2ccc(F)cc2)CCO1 (stereo not given)
inactive: [1] | [2] | [3] | [4] | [5] | [6] | [7]

CN(CCOc1ccc(CC2SC(=O)NC2=O)cc1)c1ccccn1 (stereo not given)
inactive: [1] | [2] | [3] | [4] | [5] | [6] | [7] | [8]

Oc1c(Cl)cc(Cl)c2cccnc12
inactive: [6]
active: [1] 5.96 µM and 18.7 µM | [9] 27.6 µM and 30.6 µM | [3] 12.3 µM and 27.3 µM | [4] 5.31 µM and 26.4 µM | [5] 6.68 µM and 11.8 µM | [8] 23.5 µM | [10] 18.5 µM | [11] 8.27 µM | [12] 14.7 µM | [13] 18.5 µM | [14] 18.5 µM | [15] 8.27 µM | [16] 11.7 µM

CCCc1nc(C)c2c(=O)[nH]c(-c3cc(S(=O)(=O)N4CCN(CC)CC4)ccc3OCC)nn12
inactive: [6]
active: [8] 14.8 µM

COc1cc2ncnc(Nc3cccc(Cl)c3)c2cc1OC
inactive: [6] | [7]
active: [3] 24.3 µM

CCOC(=O)[C@H](CCc1ccccc1)N[C@H]1CS[C@H](c2cccs2)CN(CC(=O)O)C1=O
active: [11] 10.4 µM | [15] 8.27 µM
not listed: [1] | [2] | [3] | [4] | [5] | [8] | [9]
inactive: all other assays above

CC(C)(C)NC(=O)[C@H]1CC[C@H]2[C@@H]3CC[C@H]4NC(=O)C=C[C@]4(C)[C@H]3CC[C@]12C
active: [3] 12.2 µM
inactive: [2] | [7]

CNCC[C@H](Oc1cccc2ccccc12)c1cccs1
active: [3] 15.5 µM | [4] 26.6 µM and 4.69 µM | [11] 14.7 µM | [15] 7.37 µM | [16] 26.1 µM
inactive: [1] | [7] | [10] | [17] | [13] | [19] | [14] | [20]

CC(=O)[C@H]1CC[C@H]2[C@@H]3CC=C4C[C@@H](O)CC[C@]4(C)[C@H]3CC[C@]12C
inactive: [1] | [2] | [4] | [5] | [6] | [7] | [8]

Nc1nc(F)nc2c1ncn2[C@@H]1O[C@H](CO)[C@@H](O)[C@@H]1O
inactive: [6] | [7] | [18] | [20]
active: [1] 11.9 µM and 469 nM | [3] 55 nM and 485 nM | [4] 833 nM | [5] 42.2 nM and 590 nM | [10] 0.465 µM | [11] 1.85 µM | [19] 1.65 µM | [14] 14.7 µM and 414 nM | [15] 18.5 µM and 737 nM | [16] 737 nM and 827 nM

Nc1nc(=S)c2[nH]cnc2[nH]1
inactive: [5] | [6] | [16] | [20]
active: [1] 2.35 µM | [2] 13.3 µM | [3] 872 nM and 1.72 µM | [10] 5.85 µM and 4.14 µM | [11] 2.61 µM and 1.65 µM | [12] 2.93 µM and 2.33 µM | [18] 2.61 µM and 1.47 µM | [13] 2.61 µM | [19] 5.22 µM | [14] 3.29 µM and 2.93 µM | [15] 1.17 µM and 737 nM

CCN(CC)CC#CCOC(=O)C(O)(c1ccccc1)C1CCCCC1 (stereo not given)
inactive: [2] | [4] | [5] | [6] | [7] | [8]
